{"source": "PubChem BioAssay AID624351", "about": "(Southern Research Specialized Biocontainment Screening …, 2012)", "note": "About 1,400 (58%) of roughly 2,400 compounds were called active.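 The calls were made as follows: active = inhibition of 30% or more at any tested dose; inconclusive = primary hits over the limit that were never retested; inactive = the rest.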 The set was probably picked from earlier hits. The list shows a part of the results.", "data": [{"assay": "ADP Hunter readout inhibition without MgcRacGAP – biochemical, coupled enzyme counter-screen, artefact control for MgcRacGAP inhibitor project, dose response (AID 624351);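 also: signal is the ADP detection kit reading of free GDP without any GAP enzyme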", "conditions": "fluorescence, no MgcRacGAP; series mostly up to 80 µM", "values": [{"smiles": "CC1(C)O[C@@H]2[C@H](O1)[C@@H](COS(=O)(=O)O)O[C@H]2n1c(=S)[nH]c2c(=O)[nH]c(N)nc21", "IC50": "55.7 µM (active)"}, {"smiles": "Cc1ccc(NC(=O)CN2CCC(Cc3ccccc3)CC2)cc1S(=O)(=O)N(C)C", "IC50": "inactive"}, {"smiles": "COc1ccc(CN2CCCC(C(=O)N3CCCC3)C2)cc1", "note": "(stereo unspecified)", "IC50": "inactive"}, {"smiles": "COc1cc(/C=N/NC(=O)C(=O)N2CCCC2)ccc1O", "IC50": "40.8 µM (active)"}, {"smiles": "Oc1ccc(Nc2ncnc3ccccc23)cc1", "IC50": "15.8 µM (active)"}, {"smiles": "NC(CSS(=O)(=O)O)=NCCC12CC3CC(CC(O)(C3)C1)C2", "IC50": "inactive"}, {"smiles": "Cc1ccc(NC(=O)NC(=O)CN2CCN(c3ccc(O)cc3)CC2)c(C)c1", "IC50": "63.4 µM (active)"}, {"smiles": "COc1ccc(N2CCN(C(CNS(=O)(=O)c3ccc4c(c3)OCCO4)c3ccco3)CC2)cc1", "note": "(stereo unspecified)", "IC50": "inactive"}, {"smiles": "O=C1OCC/C1=C\\c1ccc(O)cc1", "IC50": "27.6 µM (active)"}, {"smiles": "C=CCn1c(SCC(=O)c2ccc(O)c(O)c2)nnc1-c1cccc(OC)c1", "IC50": "68 µM (active)"}, {"smiles": "C/C(=C\\C(=O)c1cccnc1)Nc1ccc(O)cc1", "IC50": "13.6 µM (active)"}, {"smiles": "CCOC(=O)c1[nH]c2ccc(F)cc2c1NC(=O)c1ccccc1C(=O)O", "IC50": "inactive"}, {"smiles": "CC1(C)CC(=O)C2=C(C1)Nc1ccccc1S2", "IC50": "23.1 µM (active)"}, {"smiles": "CCCSC1=N/C(=C\\C=C\\c2ccco2)C(=O)S1", "IC50": "inactive"}, {"smiles": "COc1cc(/C=C/C(=O)OCC(=O)N(CC(C)C)c2c(N)n(Cc3ccccc3)c(=O)[nH]c2=O)ccc1O", "IC50": "61.2 µM (active)"}, {"smiles": "COc1cc2c(cc1NC(=O)C(Cl)Cl)-c1ccc(NC(=O)C(Cl)Cl)cc1C2", "IC50": "71.4 µM (active)"}, {"smiles": "Brc1cccc(OCCN2CCOCC2)c1", "IC50": "inactive"}, {"smiles": "CN(c1ccccc1)c1ccc(/C=N/N2CCOCC2)cc1", "IC50": "36.8 µM (active)"}, {"smiles": "Cc1ccc(Nc2ccc(N)cc2S(=O)(=O)O)cc1", "IC50": "40.2 µM (active)"}, {"smiles": "Nc1nc(N)c2[nH]c(=S)[nH]c2n1", "IC50": "inactive"}, {"smiles": "O=S1(=O)N=C(Nc2ccc(O)cc2)c2ccccc21", "IC50": "29.2 µM (active)"}, {"smiles": "CN=c1scc(-c2ccco2)n1/N=C/c1ccc(O)c(O)c1", "IC50": "43.9 µM (active)"}, {"smiles": "c1cc(CN2CCN(C3CCCCCC3)CC2)ccn1", "IC50": "inactive"}, {"smiles": "CCc1ccc(O)c(N=Cc2ccccc2O)c1", "IC50": "37.4 µM (active)"}, {"smiles": "CN(C)c1ccc(Nc2ccc([N+](=O)[O-])cn2)cc1", "IC50": "70.9 µM (active)"}, {"smiles": "COc1cc(/C=C/C(=O)OCC(=O)NCCCc2ccccc2)ccc1O", "IC50": "33.5 µM (active)"}]}]}
